This passage reports growth inhibition results from PubChem BioAssay (NCI).

The nature of assay [1]: NCI Yeast Anticancer Drug Screen. Data for the rad50 strain (AID 155).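 Also: 0% = growth of vehicle-only cultures of the same strain.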 Conditions: S. cerevisiae rad50 strain growth inhibition; at 50.0 µM; hits give high values. The procedure, abridged:
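Yeast carrying a defined DNA repair defect were exposed to test compounds, and growth was compared with vehicle-treated controls to give percent inhibition.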

Assay [2] can be described thus: NCI Yeast Anticancer Drug Screen. Data for the mec2-1 strain (AID 157). Conditions: S. cerevisiae mec2-1 strain, at 50.0 µM, hits give high values. The procedure, abridged:
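Test agents were screened against the mec2-1 yeast strain, with defined DNA repair or cell cycle alteration. Growth was scored as inhibition against vehicle-only controls.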

Assay [3] in a line: NCI Yeast Anticancer Drug Screen. Data for the sgs1 mgt1 strain (AID 161).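 Also: 0% = growth of cultures given vehicle only.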 Conditions: S. cerevisiae sgs1 mgt1 strain, at 50.0 µM, hits give high values. The procedure, abridged: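 Inhibition of yeast growth, normalised to vehicle-treated controls, is reported for a strain bearing genetic alterations in DNA damage repair.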
Assay [4] in a line: NCI Yeast Anticancer Drug Screen. Data for the cln2 rad14 strain (AID 165).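 Also: 0% = growth equal to vehicle treated cultures.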 Conditions: S. cerevisiae cln2 rad14 strain, at 50.0 µM, hits give high values. The procedure, abridged:
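Growth of compound-exposed yeast (cln2 rad14 genotype) measured and expressed as inhibition relative to vehicle.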

Assay [5] in a line: NCI Yeast Anticancer Drug Screen. Data for the bub3 strain (AID 167). The settings on record: S. cerevisiae bub3 mutant strain, at 50.0 µM, hits give high values. The procedure, abridged: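 Compounds were applied to a genetically altered yeast strain carrying a cell-cycle control defect. Growth inhibition was scored against vehicle-treated controls.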
A short description of assay [6]: NCI Yeast Anticancer Drug Screen. Data for the mlh1 rad18 strain (AID 175). Conditions: S. cerevisiae mlh1 rad18 strain growth inhibition; at 50.0 µM; hits give high values. The procedure, abridged: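 In this whole-cell yeast screen, a strain with altered DNA damage repair is challenged with compound, and its growth is measured against matched vehicle-treated controls.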

Compounds without any hit were thinned out: in the full panel of roughly 79,000, 15% have a hit. Values without a mark were called inactive. Active and inactive are the calls of the source. Rule as the data show it: active = growth inhibition above about 70%; inactive = the rest.

Regarding `O=CC1N=C(Cc2ccccc2)OC1=O` (stereo not given), the growth inhibition in assay [1] is 25.6%; in assay [2], 10%; in assay [3], -6.2%; in assay [4], -4.55%; in assay [5] it was -7.35%; in assay [6], 8.2%.

Take `COc1ccc(C(=O)O[C@@H]2CCN3CC[C@H](C)[C@H]23)cc1`: the growth inhibition was 7.4% in assay [1]; -22.5% in assay [2]; 7.3% in assay [3]; 12.7% in assay [4]; -6.35% in assay [5]; -74.8% in assay [6].

For the compound `Cc1ncc2c(=O)c3c(oc2n1)c1ccccc1n3Cc1ccccc1`, the growth inhibition in assay [1] is 8.75%; in assay [2] it was 9.15%; in assay [3], 15.2%; in assay [4] it was 3.1%; in assay [5] it was 11.7%; in assay [6], -4.1%.

As for `CCCCCCCCCCC(CCCCCCCCCC)=NN=C(CCCCCCCCCC)CCCCCCCCCC`, the growth inhibition was -41.4% in assay [1]; 9.45% in assay [2]; 1.35% in assay [3]; 25.9% in assay [4]; 1.1% in assay [5]; -9.3% in assay [6].

Turning to `CC(C)(O)c1c(F)c(F)c(F)c(F)c1F`, the growth inhibition in assay [1] is 17.2%; in assay [2], -13.7%; in assay [3], 5.1%; in assay [4], 17.6%; in assay [5] it was 27.8%; in assay [6], 7.15%.

For the compound `Cc1cc(Cl)c(Cl)cc1NC(=O)c1c(Br)c(Br)c(Br)c(Br)c1C(=O)O`, the growth inhibition is 0.7% in assay [1]; 11.4% in assay [2]; 8% in assay [3]; -16.1% in assay [4]; -3.2% in assay [5]; 28.4% in assay [6].

As for `Nc1cc(Cc2ccccc2)ccc1O`, the growth inhibition in assay [1] is 42.5%; in assay [2], 25.8%; in assay [3] it was 58.8%; in assay [4], 18.8%; in assay [5] it was 31.2%; in assay [6], 46.7%.

`COc1ccc(C2=Nn3c(nc4sc(C)c(C)c4c3=O)SC2)cc1`: the growth inhibition in assay [1] is 2.45%; in assay [2], -8.15%; in assay [3] it was -3.7%; in assay [4] it was 19.1%; in assay [5] it was 2.95%; in assay [6], -14.3%.

For the compound `Cc1onc(-c2ccccc2Cl)c1-c1nc2ccccc2c(=O)o1`, the growth inhibition is 94.1% (active) in assay [1]; 97% (active) in assay [2]; 98.5% (active) in assay [3]; 93.2% (active) in assay [4]; 96.8% (active) in assay [5]; 93.5% (active) in assay [6].

With `C[N+](C)(C)/N=C/c1ccc(O)c(O)c1`, the growth inhibition in assay [1] was -48.2%; in assay [2], -23.8%; in assay [3], -15.3%; in assay [4], -16%; in assay [5], -14.9%; in assay [6] it was -13.8%.

As to `O=S1(=O)C2CCC(C2)C1Cl` (stereo not given), the growth inhibition in assay [1] was 4.5%; in assay [2], 2.75%; in assay [3] it was 7.45%; in assay [4], -18.9%; in assay [5], -1.05%; in assay [6] it was 4.2%.

Turning to `CC(=O)NC(CCCNC(=O)N(C)N=O)C(=O)NCc1ccccc1` (stereo not given), the growth inhibition was -35% in assay [1]; -26.9% in assay [2]; -15.6% in assay [3]; 6.9% in assay [4]; -21.2% in assay [5]; -13.3% in assay [6].

On to `COC(=O)C(=[N+]=[N-])C(=O)c1cccc([N+](=O)[O-])c1`, for which the growth inhibition in assay [1] was 11.1%; in assay [2], 15.5%; in assay [3], 5.75%; in assay [4], 17.2%; in assay [5], 3.2%; in assay [6], 12.2%.

`N#CC(=O)Nc1cccc(Cl)c1`: the growth inhibition is -13.1% in assay [1]; -8.05% in assay [2]; -16.4% in assay [3]; -19.7% in assay [4]; -3.05% in assay [5]; -0.15% in assay [6].

As for `CCOc1ccc(NC(=O)CC2SC(=Nc3ccc(C)cc3)NC2=O)cc1` (stereo not given), the growth inhibition in assay [1] is -12.7%; in assay [2], -38.5%; in assay [3] it was -5.3%; in assay [4], 4.35%; in assay [5], -31.9%; in assay [6], -38%.

Take `Cc1ccc(N/N=c2\c3nc4ccccc4nc2n(-c2ccccc2C)c(=S)n3-c2ccc(C)cc2)cc1`: the growth inhibition was -19.6% in assay [1]; -14.3% in assay [2]; 1.15% in assay [3]; -18.7% in assay [4]; 0.8% in assay [5]; -29.5% in assay [6].

Take `O=C1CC(=O)C(Br)=C1Br`: the growth inhibition in assay [1] was 99.5% (active); in assay [2], 99.5% (active); in assay [3], 99.5% (active); in assay [4], 99.3% (active); in assay [5], 99.4% (active); in assay [6] it was 99.5% (active).

For the compound `ClCCCc1ccccc1C1=NCCc2ccccc21`, the growth inhibition in assay [1] was 28.4%; in assay [2] it was 19%; in assay [3], -14.5%; in assay [4], 3.25%; in assay [5], -14.7%; in assay [6], 9.9%.

Regarding `O=[N+]([O-])c1cnc(N(CCO)CCO)s1`, the growth inhibition is 30.4% in assay [1]; -25.4% in assay [2]; 0.1% in assay [3]; 37.8% in assay [4]; -11.5% in assay [5]; 16.4% in assay [6].

For the compound `COc1ccc(C(O)Cc2ccccc2)cc1` (stereo not given), the growth inhibition in assay [1] is -4.9%; in assay [2] it was -19.4%; in assay [3], 5.6%; in assay [4] it was -16.9%; in assay [5], -18.4%; in assay [6], -6.4%.
